Tested on: HepG2
Experiment: GSK_TCMDC: Percent inhibition of human HepG2 cell line. Test compounds present at 10uM.
Format: functional

First: COc1ccc(-c2nc(NC(=O)Cc3coc4cc(OC)ccc34)sc2C)cc1
Second: CC(C)Oc1cc2c(cc1NS(=O)(=O)c1ccc(-c3ccc(Cl)s3)cc1F)CCN(C)CC2.Cl
The Inhibition of the first is lower: 9% for the first, 23% for the second.

Going from CCC(C)NC(=O)CN1CN(c2ccccc2)C2(CCN(C(=O)c3ccc(C(C)(C)C)cc3)CC2)C1=O (stereo unspecified) to O=C(Nc1ccc(N2CCCN(Cc3cccc(F)c3)CC2)cc1)c1ccccc1.O=C(O)C(F)(F)F, the Inhibition rises from 0% to 25%.

First: COc1ccc2ccccc2c1CCCCN1CCN(CC(c2ccc(F)cc2)N2CCC(N3CCCC3)CC2)CC1.O=C(O)C(F)(F)F (stereo unspecified)
Second: O=C(C=Cc1ccc(Cl)c(Cl)c1)NCCCCCN1CCCC(CCCNC(=O)c2sc3ccccc3c2Cl)C1 (stereo unspecified)
The Inhibition of the first is lower: 74% for the first, 82% for the second.

From ChEMBL document CHEMBL1157539, “Thousands of chemical starting points for antimalarial lead identification” (Nature, 2010)
